From PubChem BioAssay
The source made the active and inactive calls. Unless noted, the rule behind the calls is not given here.

How the values were obtained:
[1] = system: Wnt5a (protein binding on small-molecule microarray); assay: Wnt5a binders on small-molecule microarray, primary screen, biophysical, 635/667 nm fluorescence (AID 1142); details: 635 nm fluorescence, higher = more signal;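 note: fluorescence read at 667 nm with signal to noise per printed feature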
[2] = cell viability in Huh7 cells, primary screen, cytotoxicity control for HCV replication inhibitor project, CellTiter-Glo luminescence, basal, 48 h (AID 1143); details: Huh7 HCV replicon, higher = more signal, called active from +8 up or from −8 down;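 note: Huh7 hepatoma cells carrying a hepatitis C replication reporter with no stimulus; test concentration not given here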
[3] = P. aeruginosa biofilm formation inhibitors, primary screen, PAO1 strain, BacTiter-Glo luminescence, LB-PBS (AID 1144); details: 12 h, higher = more signal
[4] = CREB reporter modulators without forskolin, primary screen, cell-based, PC12, CRE-LacZ reporter, unstimulated (AID 1145); details: no forskolin, luminescence, 4.5 h, higher = more signal, called active from +8 up or from −8 down
[5] = CREB reporter modulators under forskolin, primary screen, cell-based, PC12, CRE-LacZ reporter, forskolin-stimulated (AID 1146); details: luminescence, 4.5 h, higher = more signal, called active from +8 up or from −8 down;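 note: PC12 cells with 6xCRE LacZ reporter stimulated by forskolin 10 µM; beta-galactosidase reporter signal reflecting CREB driven transcription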
[6] = target: Streptavidin (Streptomyces avidinii) (UniProt P22629); assay: streptavidin binders on small-molecule microarray, primary screen, artefact control for SMM compound annotation, biophysical, 635/667 nm fluorescence (AID 1147); details: streptavidin binding, higher = more signal;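 note: signal reflects streptavidin binding to arrayed compounds as a control protein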
[7] = small-molecule binders of probe aInhba, primary screen, biochemical, small-molecule microarray, 635/667 nm fluorescence (AID 1148); details: higher = more signal;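 note: score merges 667nm spot fluorescence with signal-to-noise for antibody binding to printed compounds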
Torsin-1A (Homo sapiens) [8] = target: Torsin-1A (Homo sapiens) (UniProt O14656); assay: torsin A binders from cell lysate, primary screen, small-molecule microarray, wild-type, 635/667 nm (AID 1149); details: COS7 hTOR1A-WT lysate, 635 nm fluorescence, higher = more signal
Torsin-1A (Homo sapiens) [9] = target: Torsin-1A (Homo sapiens) (UniProt O14656); assay: small-molecule binders of mutant TOR1A in lysate, primary screen, cell lysate, small-molecule microarray, COS7 lysate, 635/667 nm fluorescence (AID 1150); details: COS7 hTOR1A mutant lysate, 635 nm fluorescence, higher = more signal;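 note: score pools 667 nm emission and signal to noise measuring lysate protein binding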
[10] = system: Sonic hedgehog protein (Shh); assay: small-molecule binders of Shh protein, primary screen, biochemical, small-molecule microarray, 635/667 nm fluorescence (AID 1151); details: small-molecule microarray binding, 635 nm fluorescence; higher = more signal;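 note: Shh protein binding to compounds spotted on small-molecule microarray slides; score combines spot fluorescence intensity with signal-to-noise across triplicate slides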

Sequence of Streptavidin (Streptomyces avidinii) (P22629 whole entry, looked up): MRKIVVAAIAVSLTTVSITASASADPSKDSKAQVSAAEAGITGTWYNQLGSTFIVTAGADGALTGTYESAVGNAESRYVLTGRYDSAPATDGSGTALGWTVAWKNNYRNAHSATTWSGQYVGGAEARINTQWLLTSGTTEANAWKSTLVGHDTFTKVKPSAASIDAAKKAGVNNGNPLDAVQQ
Sequence of Torsin-1A (Homo sapiens) (O14656 whole entry, looked up): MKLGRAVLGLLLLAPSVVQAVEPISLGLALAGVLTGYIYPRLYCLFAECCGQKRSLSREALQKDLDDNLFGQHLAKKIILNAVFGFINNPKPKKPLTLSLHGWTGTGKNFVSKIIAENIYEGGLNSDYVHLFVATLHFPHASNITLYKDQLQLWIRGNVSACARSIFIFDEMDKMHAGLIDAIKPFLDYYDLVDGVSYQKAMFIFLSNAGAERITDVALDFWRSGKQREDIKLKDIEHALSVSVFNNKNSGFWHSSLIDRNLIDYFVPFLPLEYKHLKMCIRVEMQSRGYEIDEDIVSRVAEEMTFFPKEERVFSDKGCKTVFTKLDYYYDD

Row | Structure (SMILES) | composite z-score [1] | z-score [2] | z-score [3] | z-score [4] | z-score [5] | composite z-score [6] | composite z-score [7] | composite z-score (Torsin-1A (Homo sapiens) [8]) | composite z-score (Torsin-1A (Homo sapiens) [9]) | composite z-score [10]
1 | CC(CCN1CCCc2nc(C)c(C)cc21)=NOC[C@@H](C)[C@H](OCc1ccccc1)C(C)C | -0.257 | -1.01 (inactive) | -0.47 (inactive) | -1.14 (inactive) | -0.186 (inactive) | -0.983 | -0.101 | -0.469 | -0.931 | 0.0185
2 | CC(CCC(=O)OC[C@H]1O[C@H](C#Cc2ccccc2)C=C[C@@H]1Oc1ccc(C)cc1)=NOC(C)CN1CCCCc2nc(C)c(C)cc21 (stereo not given in full) | -0.271 | -1.13 (inactive) | 0.455 (inactive) | -0.561 (inactive) | 1.1 (inactive) | -0.0512 | -0.246 | -0.453 | -0.269 | 0.517
3 | CCOC(=O)CCN1C(=O)[C@H]2[C@H]3[C@H](O)[C@H](O)CC(=NOCC(C)C)[C@@H]3CC[C@H]2C1=O | 0.0707 | -1.76 (inactive) | -0.123 (inactive) | 0.424 (inactive) | -0.209 (inactive) | -0.483 | -0.0986 | 2.79 | 2.77 | 1.1
4 | O=C1CCCC=C1C(O)c1ccc([N+](=O)[O-])cc1 (stereo not given) | 0.042 | 1.18 (inactive) | 0.843 (inactive) | -0.706 (inactive) | 0.126 (inactive) | 0.0753 | -0.212 | 0.911 | 0.0183 | -0.676
5 | CC(C)=NOC(C)CN1CCCCc2nc(C)c(C)cc21 (stereo not given) | 0.243 | 0.479 (inactive) | 0.282 (inactive) | -0.236 (inactive) | 0.0266 (inactive) | -0.28 | 0.0314 | 0.765 | 0.346 | 0.681
6 | CC(C)=NO[C@H](C)c1cn([C@@H]2COC[C@H]2O)nn1 | 0.185 | 0.495 (inactive) | -1.16 (inactive) | 0.099 (inactive) | -0.0851 (inactive) | -0.085 | -0.0963 | 0.455 | 0.461 | 0.477
7 | CC(CCN1CCCCc2nc(C)c(C)cc21)=NO[C@@H](C)c1cc(-c2c(C)cc(C)cc2C)no1 | -0.525 | -3.04 (inactive) | -0.425 (inactive) | 1.9 (inactive) | 1.02 (inactive) | -1.23 | -0.211 | -1.18 | -0.956 | -0.235
8 | CCN1C(=O)[C@H]2[C@H]3[C@H](O)[C@H](O)CC(=NO[C@@H]4O[C@H](COC(C)=O)[C@@H](OC(C)=O)[C@H](OC(C)=O)[C@H]4OC(C)=O)[C@@H]3CC[C@H]2C1=O | 0.352 | 0.772 (inactive) | 1.22 (inactive) | -0.882 (inactive) | 0.171 (inactive) | 0.0251 | -0.0221 | 0.331 | 0.0248 | 1.03
9 | CCOC(=O)[C@H](Cc1ccccc1)NC(=O)CCC1CC(OC(=O)NCc2cccc3ccccc23)CC2(CCCC(COC(=O)NCCc3ccc(Cl)cc3)O2)O1 (stereo not given in full) | 0.0449 | -2.69 (inactive) | -1.39 (inactive) | 0.563 (inactive) | 0.0305 (inactive) | 0.998 | -0.223 | -0.162 | 0.244 | 0.932
10 | CC(CCN1CCCc2nc(C)c(C)cc21)=NOC[C@@H](O)COCc1ccco1 | 0.516 | -0.244 (inactive) | -0.837 (inactive) | -0.0638 (inactive) | -0.175 (inactive) | 0.0849 | 1.26 | 4.39 | 4.29 | 2.5
11 | C[C@@H]1CC[C@H]2C(=O)O[C@@H](COc3ccc(C(C)(C)C)cc3)CN2[C@H]1c1ccc(Br)cc1 | 0.0114 | -0.0293 (inactive) | 0.0807 (inactive) | 0.345 (inactive) | 0.213 (inactive) | 0.0826 | -0.0523 | 0.159 | -0.0416 | 0.526
12 | C#CCCCON=C1[C@H]2CCn3c(=O)n([C@@H](CC)c4ccccc4)c(=O)n3[C@H]2[C@H](O)[C@@H]2O[C@H]12 | 0.352 | 0.222 (inactive) | 0.453 (inactive) | 1.15 (inactive) | 0.253 (inactive) | 0.017 | -0.045 | -0.0784 | 0.472 | 0.441
13 | CC(C)(C)N1C(=O)[C@H]2[C@@H]3C(=CC[C@H]2C1=O)C(=O)[C@H]1O[C@H]1[C@H]3O | -0.264 | -6.85 (inactive) | 0.652 (inactive) | -0.748 (inactive) | -3.08 (inactive) | -0.5 | -0.127 | 1.84 | -0.0252 | 0.981
14 | CSCC[C@@H]1NC(=O)CC=C[C@@H](C)COC(=O)[C@H](C)COC1=O | 0.624 | -1.67 (inactive) | -1.66 (inactive) | 0.163 (inactive) | -0.925 (inactive) | -0.918 | -0.17 | 3.64 | 3.77 | 2.45
15 | COc1ccc(O[C@H]2C=C[C@@H](c3ccccc3)O[C@@H]2COC(=O)CCC(C)=NOC[C@@H](O)COCc2ccco2)cc1 | -1.31 | -1.42 (inactive) | 0.104 (inactive) | 3.94 (inactive) | -0.215 (inactive) | -2.51 | -0.443 | -6.12 | -2.73 | -1.09
16 | CO[C@H]1C[C@@H]2C[C@H](O)CC(CC(=O)O[C@@H](C=CCC(C)C)C[C@@H]3CC[C@H](C)[C@@H](C1)O3)O2 | 0.318 | -0.454 (inactive) | 0.883 (inactive) | 2.64 (inactive) | 0.405 (inactive) | 0.645 | -0.0494 | 0.778 | 0.183 | 1.02
17 | COC(=O)[C@H](CCSC)NC(=O)CC=C[C@@H](C)CO | 0.848 | -0.62 (inactive) | -0.449 (inactive) | 0.75 (inactive) | 0.118 (inactive) | -1.27 | -0.128 | 3.29 | 3.16 | 2.18
18 | O=C1C=C[C@@H](O)[C@@H]2[C@@H]3C(=O)N(C4CCCCC4)C(=O)[C@@H]3CC[C@@H]12 | 0.474 | -2.62 (inactive) | 0.411 (inactive) | 0.25 (inactive) | 0.915 (inactive) | -0.748 | 0.177 | 0.54 | 0.595 | 0.781
19 | CCN1C(=O)[C@H]2[C@H]3[C@H](O)[C@H](O)CC(=NO[C@H](C)c4cn([C@@H]5COC[C@H]5O)nn4)[C@@H]3CC[C@H]2C1=O | 0.0122 | 0.654 (inactive) | -0.332 (inactive) | 0.0013 (inactive) | 0.446 (inactive) | 0.079 | -0.0468 | 0.174 | 0.0806 | 0.0707
20 | CCOC(=O)[C@H](CC(C)C)NC(=O)CCC1CC(OC(=O)NCc2ccc3c(c2)OCO3)CC2(CCCC(COC(=O)NCCC(C)C)O2)O1 (stereo not given in full) | 0.0093 | -0.172 (inactive) | -0.32 (inactive) | -0.889 (inactive) | 0.128 (inactive) | 0.0476 | -0.128 | -0.0916 | -0.0963 | 0.54
21 | O=C1C2=CC[C@H]3C(=O)N(C4CCCCC4)C(=O)[C@H]3[C@H]2[C@H](O)[C@@H]2O[C@H]12 | -0.272 | -8.35 (active) | -0.366 (inactive) | 17.1 (active) | 30.1 (active) | -0.408 | -0.183 | -0.695 | -0.53 | -0.689
22 | CC(CCN1CCCCc2nc(C)c(C)cc21)=NOC[C@@H](O)[C@H]1O[C@@H]2OC(C)(C)O[C@@H]2[C@H]1O | 0.228 | 1.06 (inactive) | -0.0386 (inactive) | -0.0824 (inactive) | 1.41 (inactive) | -0.0979 | -0.248 | 0.477 | 0.296 | 1.62
23 | COc1ccc(O[C@H]2C=C[C@@H](C#Cc3ccccc3)O[C@@H]2CO)cc1 | -0.0391 | -4.1 (inactive) | 0.451 (inactive) | 0.653 (inactive) | -0.003 (inactive) | 0.966 | -0.182 | -0.0668 | -0.0971 | 0.0864
24 | CCOC(=O)CCN1C(=O)[C@H]2[C@H]3[C@H](O)[C@H](O)CC(=NNC(=O)OCc4ccccc4)[C@H]3CC[C@H]2C1=O | 0.126 | -1.31 (inactive) | -0.326 (inactive) | 1.07 (inactive) | -0.253 (inactive) | -0.362 | -0.0781 | 1.95 | 2.44 | 0.968
25 | COc1ccc2c(c1)O[C@@H](c1cccc(C(F)(F)F)c1)[C@H](O)C2=O | 0.104 | -2.98 (inactive) | -0.837 (inactive) | 2.27 (inactive) | -0.892 (inactive) | 0.562 | -0.0645 | -0.0248 | 0.215 | 0.37
26 | CCCC[C@H]1CN2[C@@H](CC[C@@H](C)[C@@H]2c2ccc(Br)cc2)C(=O)O1 | 0.132 | -1.44 (inactive) | 0.616 (inactive) | 0.755 (inactive) | -0.0888 (inactive) | 0.426 | -0.0494 | 0.836 | 0.716 | 0.456
27 | COc1ccc(COC(=O)NN=C2C[C@@H](O)[C@@H](O)[C@@H]3[C@@H]4C(=O)N(Cc5ccccc5)C(=O)[C@@H]4CC[C@@H]23)cc1 | -0.0129 | -0.19 (inactive) | 0.99 (inactive) | -0.655 (inactive) | 0.426 (inactive) | -0.323 | 0.0785 | -0.0532 | 0.226 | 0.111
28 | COc1ccc(O[C@H]2C=C[C@@H](c3ccccc3)O[C@@H]2CO)cc1 | 0.0263 | -1.12 (inactive) | 0.584 (inactive) | -0.617 (inactive) | -0.265 (inactive) | 0.145 | -0.0412 | 0.139 | 0.153 | 0.507
29 | CC(=O)OC[C@H]1O[C@H](CCON=C(C)C)C=C[C@@H]1OC(C)=O | 0.0141 | 0.702 (inactive) | 0.249 (inactive) | -0.715 (inactive) | 0.383 (inactive) | 0.17 | -0.038 | -0.0297 | -0.115 | 0.427
30 | C#CCCCON=C1C[C@@H](O)[C@@H](O)[C@@H]2[C@@H]3C(=O)N([C@@H](C)c4ccccc4)C(=O)[C@@H]3CC[C@@H]12 | 0.025 | 0.341 (inactive) | -0.0365 (inactive) | 0.0676 (inactive) | 0.227 (inactive) | 0.214 | -0.239 | -0.281 | -0.434 | 0.0938
